# Bioassay records (PubChem BioAssay)
# GPR151 ag – activators of human GPR151; Q8TDV0; PathHunter beta-arrestin GPR151 cells, luminescence; activation, % at 11.2 µM; 650,000 compounds, 1% hits; AID 1508602; in the data active = activation above about 4.9%;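 note: 0% = median of compound wells and 100% = cells with positive control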
# Target sequence (Q8TDV0 whole entry, looked up): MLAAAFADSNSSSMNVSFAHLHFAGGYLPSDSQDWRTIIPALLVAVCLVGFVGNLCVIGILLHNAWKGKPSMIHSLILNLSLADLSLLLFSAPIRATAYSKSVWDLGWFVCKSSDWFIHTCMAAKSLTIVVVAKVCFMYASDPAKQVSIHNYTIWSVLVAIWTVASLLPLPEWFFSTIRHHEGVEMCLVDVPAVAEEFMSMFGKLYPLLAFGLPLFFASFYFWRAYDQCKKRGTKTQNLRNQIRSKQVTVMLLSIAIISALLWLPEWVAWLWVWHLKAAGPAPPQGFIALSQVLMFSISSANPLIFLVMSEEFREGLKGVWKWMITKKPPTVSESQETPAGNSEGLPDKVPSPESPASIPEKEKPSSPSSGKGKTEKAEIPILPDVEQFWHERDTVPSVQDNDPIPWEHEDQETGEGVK
# MITF primary – blocks human microphthalmia-associated transcription factor; O75030; AlphaScreen MITF homodimerization, bead proximity signal; inhibition, % at 2.6 µM; 650,000 compounds, 0.91% hits; AID 1259374; in the data active = inhibition above about 50%;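 note: 0% = vehicle wells with protein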
# TEAD-YAP block – TEAD-YAP interaction inhibition; HEK-TIYL cells, TEAD-Gal4/YAP UAS-luciferase luminescence; inhibition, % at 9.12 µM; 640,000 compounds, 1.4% hits; in the data active = inhibition above about 32%;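 note: 0% = median of test compound wells and 100% = reference inhibitor wells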
# FBW7 activator – human FBW7 E3 ligase activation, primary screen; Q969H0; AlphaScreen FBW7–phospho-cyclin E peptide binding, activator screen; normalized activity (activation), % at 26.1 µM; 650,000 compounds, 0.13% hits; AID 1259310; in the data active = normalized activity above about 1.9%;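 note: purified mutant Fbw7 with reduced substrate affinity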
# * marks the source's active call; other numbers are inactive results. Sampled rows, rich in hits. Any-hit rate of the full collection: about 3.5%.
SMILES,GPR151 ag,MITF primary,TEAD-YAP block,FBW7 activator
CC(C)(C)c1ccc(C2NC(=O)c3ccccc3N2)cc1 (configuration not stated),0.2,7.9,47.8*,0.0
COc1ccc(C(=O)/C(=C/N2C=CC=CC2=C(C#N)C#N)c2ccco2)cc1,-3.1,13.7,47.6*,0.1
Cc1ccc(C(=O)c2cc([N+](=O)[O-])ccc2N2CCN(C)CC2)cc1,0.2,18.1,50.8*,0.2
O=C1CCc2ccc(OCc3cn4ccccc4n3)cc21,-7.7,-7.6,57.7*,-0.1
COc1ccc(C(=O)Nc2nc3ccc4sc(C)nc4c3s2)c(OC)c1,-0.4,16.9,48.5*,0.6
CC(C)N(CCNc1nc(-c2cccc(N)c2)nc2c1ncn2C(C)C)C(C)C,1.2,-7.1,53.2*,0.0
CC(C)(O)C1(C)c2ccccc2CCN1Cc1ccccc1 (configuration not stated),-1.3,1.2,2.8,0.1
O=C(Cn1[nH]c(=O)c2ccccc2c1=O)NCc1cccnc1,-0.1,2.1,10.3,0.0
Cn1cc(-c2ccc3cnc(Nc4ccc(-n5cnc(N6CCOCC6)n5)cc4)nc3c2C2CC2)cn1,-1.0,3.2,81.4*,0.1
COc1ccc(CCNC(=O)c2ccncc2)cc1,0.7,-0.3,12.8,0.0
CCN(CC)CCn1c(=N)n(CC(=O)c2ccc(C)cc2)c2ccccc21,-0.3,18.1,13.4,3.3*
CCC(C)NC(=O)C(Cc1ccccc1)NS(=O)(=O)c1cccs1 (configuration not stated),-0.8,-8.1,1.1,-0.1
O=C(c1cc(-c2ccc(O)cc2)on1)N1CCCCCC1,-1.0,6.5,49.8*,0.0
CC(C)NC(=O)c1nn2c(c1Br)NC(c1cccs1)CC2C(F)(F)F (configuration not stated),-0.3,-1.6,-0.2,0.1
CC(C)n1cnc2c(NC3CC3)nc(Nc3cnccn3)nc21,2.2,7.7,38.5*,0.1
Cc1cc(C(=O)NC2CC2)c2ccccc2n1,0.5,-1.8,2.3,0.0
COc1ccc(-c2cccc(C(=O)NCCOc3ccccc3)n2)cc1,0.6,3.4,16.6,8.0*
COc1ccccc1NC(=O)c1c(N)sc2c1CCCCC2,-0.3,-13.1,-16.0,0.5
Cc1cc2nc(-c3ccc(N)cc3O)oc2cc1C,-0.3,6.6,30.6,0.0
c1cc(N2CCOCC2)ccc1CN1CCn2cnnc2C1,1.1,9.3,0.4,0.7
O=C(COC(=O)c1ccccc1C(F)(F)F)c1ccc([N+](=O)[O-])cc1,0.1,-9.9,37.7*,-0.2
O=[N+]([O-])c1ccc(Cl)c(-c2nc(-c3ccccc3)c(-c3ccccc3)[nH]2)c1,2.0,20.8,18.8,0.7
CC(=O)N1CCc2c(sc(NC(=O)/C=C/c3cccs3)c2C#N)C1,0.1,8.9,58.0*,-0.1
COc1ccc(-c2noc(CN3CCCN(c4ccc(F)cc4)CC3)n2)c(OC)c1OC,0.4,5.8,-15.8,-0.1
Cc1cc(O)cc2c1C(=O)/C(=C/c1cccnc1)O2,-6.4,-4.0,60.8*,0.1
SMILES,GPR151 ag,MITF primary,TEAD-YAP block,FBW7 activator
CCOc1ccc(-c2nc(CSCC(=O)NCCC(C)C)c(C)o2)cc1,-0.1,-2.4,-9.1,-0.1
CCCCCC(=O)Oc1ccc(-c2cnc3ccccc3n2)cc1,-0.9,15.1,6.6,0.8
Cc1ccc(C=Nc2ccccc2C(N)=O)s1,-0.4,4.1,35.9*,-0.2
CCCNc1nc(Nc2nc3ccccc3n2C)nc2c1ncn2-c1ccccc1,3.9,-48.8,54.6*,-0.2
CC1(C)CC(=O)C(C(C2=C(O)CC(C)(C)CC2=O)c2ccccc2O)C(=O)C1 (configuration not stated),0.0,8.5,-4.2,0.4
c1cnc2ccc(Nc3nc(Nc4ccc5c(c4)OCO5)c4ncn(-c5ccsc5)c4n3)cc2c1,1.1,-9.6,44.6*,8.5*
COc1ccc(C(=O)Nc2cnc(NC(=O)c3ccccc3)cc2C)cc1,-2.1,-8.5,45.0*,0.2
NNC(=O)CNc1c(-c2ccsc2)nc2ccccn12,0.3,0.5,52.0*,0.0
Cc1ccc(S(=O)(=O)N2CCCCC2CCNC(=O)C(=O)NCc2cccnc2)cc1 (configuration not stated),-0.5,2.2,36.3*,0.6
CC(=O)c1cccc(-c2nc(NCc3nc4ccccc4[nH]3)c3ncn(C(C)C)c3n2)c1,1.5,-1.2,66.8*,-0.1
O=C(Nc1c(O)c2ccccc2[nH]c1=O)c1ccncc1,-1.5,15.0,5.2,0.7
C=CCNC(=O)c1c[nH]c2ccc(S(=O)(=O)N(C)c3ccc(C(C)C)cc3)cc2c1=O,0.5,10.9,-2.0,0.3
Cc1ccc(N2C(=O)c3cccc4c(N)ccc(c34)C2=O)c2cccnc12,0.9,7.3,62.5*,0.2
COC(CNC(=O)c1ccc2c(c1)N=C(C)c1c(C)ccc(C)c1S2)OC,-0.6,1.0,58.5*,-0.2
CCc1cc2cc3c(cc2nc1SCC(=O)NC(C)(C)C)OCO3,1.7,13.0,38.0*,0.1
COc1ccc(-n2nc(C(=O)NCC(=O)NCCc3ccc(OC)c(OC)c3)c3ccccc3c2=O)cc1,-0.2,2.2,16.6,0.6
CCS(=O)(=O)N1CCN(Cc2cc(Br)ccc2O)CC1,-0.3,54.2*,1.4,-0.1
O=S(=O)(NCc1ccncc1)c1ccc(Br)s1,3.5,-8.5,34.3*,-0.2
COc1ccc(Oc2ncnc3c2cnn3-c2ccccc2)cc1,1.1,10.1,-10.6,0.3
OCCN1CCN(C(c2ccc(Cl)cc2)c2ccc3cccnc3c2O)CC1 (configuration not stated),0.4,20.7,73.5*,-0.5
Cc1csc(NC2OC(=O)c3ccccc32)n1 (configuration not stated),0.4,16.5,-6.1,-0.1
O=[N+]([O-])c1ccc2[nH]c3c(c2c1)CCCC3=NCCO,3.0,5.5,-2.9,0.0
COc1cccc(-c2cc3ccc(OC(C)=O)cc3oc2=O)c1,-10.6,-8.3,58.0*,0.7
Cc1ccccc1CN1C(=O)CSc2ccc(C(=O)N3CCOCC3)cc21,1.0,0.2,-6.2,0.1
c1ccc(Cc2nc(Nc3ccccc3)c3c4c(sc3n2)CCCC4)cc1,-0.7,-7.3,-4.0,-0.1
CCC(C)(C)C(=O)Nc1ccc(S(=O)(=O)N2CCC(C)CC2)cc1,-0.8,14.9,11.2,2.2*
N=c1sc2c(n1CC(=O)c1ccc(I)cc1)CCCC2,1.1,0.0,-42.3,-0.1
CCOCC(=O)Nc1ccc(-c2cn3c(C)csc3n2)cc1,0.4,-6.0,51.0*,0.0
